Laboratory results reported in PubChem BioAssay (EPA / NIEHS).
Activity calls are given as the source filed them. How the source made its calls: active means hit-call score of the fitted dose curve at least 0.9, where 1 is the maximum; inactive means score below 0.9.

Read-out: Apolipoprotein A-V (APOA5) gene, APOA5 (gene 116519)
Assay: LTEA_HepaRG_APOA5: Life Technologies and Expression Analysis (LTEA) Assay for Apolipoprotein A-V (APOA5) gene using HepaRG (AID 2283474)
Details: mRNA level, 48 h; actives raise or lower the signal
Method: LTEA_HepaRG is a cell based, multiplexed-readout assay that uses HepaRG, a human liver cell line, with measurements taken at 48 hours after chemical dosing on a 96-well plate.LTEA_HepaRG_APOA5 is one of 102 assay component(s) measured in the LTEA HepaRG cell culture assay. It is a marker of Steatosis.Data from the assay component LTEA_HepaRG_APOA5 was analyzed into 1 endpoint. This assay endpoint, LTEA_HepaRG_APOA5, was analyzed with bidirectional fitting relative to DMSO as the negative control and baseline of activity. Using a type of inducible reporter, measures of mRNA induction for gain or loss-of-signal activity can be used to understand regulation of transcription factor activity. To generalize the intended target to other relatable targets, this assay endpoint is annotated to the apolipoprotein intended target family, where the subfamily is Steatosis.
A total of 1060 chemcials from the ToxCast library were tested in eight-point concentration-response experiments. Cell culture and cytotoxicity assays were conducted at Thermo Fisher Scientific's Custom Services facility (Madison, WI). A single lot of human HepaRG cells (Thermo Fisher Scientific, Frederick, MD) was used for the cell culture experiments. 96-well format collagen type I coated plates of human HepaRG cells were prepared using established methods. Briefly, cryopreserved HepaRG cells were thawed, plated at a density of approximately 100,000 cells/well in HepaRG Thaw, Plate, and General Purpose media (HPRG770, Thermo Fisher Scientific), and incubated for 48 hours. 0.5% DMSO was selected as vehicle control to balance the requisite need of DMSO in HepaRG cultures to maintain differentiation (for example, baseline metabolism, proportions of hepatocytes vs. cholangiocytes), while enabling further hepatic receptor pathway activation (for example, PXR and CAR) in response to chemical exposure. 48 hours after plating, the culture medium was replaced with HepaRG Serum-Free Incudtion Media. Cells were exposed to each test chemical in duplicate and maintained in CO2 incubators for another 48 hours. Chemical plates were thawed to room temperature and 200x concentrations of treatment groups were prepared. 8-point conentration-reponse curves were made with the highest exposure at 100 uM, followed by half-log dilutions, all in 0.5% DMSO. Each test plate contained variouse controls, induction positive controls (1mM phenobarbital), cytotoxicity positive controls ([…] aflatoxin B1), vehicle controls (0.5% DMSO), and total lysis controls (0.5% DMSO). Cell morphology images were taken using an Essen IncuCyte FLR automated microscope, with six 96-well plates imaged in about 24 minutes. Images were captured and exported and JPEG files. Spent culture media was transfered to black-well plates for the LDH assay, and remaining media was sorted at -80 C for later use. Cells were treated with RLT buffer and frozen until shipped for gene expression analysis. Total RNA was isolated from the cell suspension in 75 uL of Buffer RLT (Qiagen, Germantown, MD 20874) by Quintiles/Expression Analysis (Durham, NC) using a custom isolation procedure. Total RNA from each plate well was transferred to a preamplification plate. Fluidigm's 96.96 Dynamic ArrayTM (Fluidigm, Amsterdam, the Netherlands) technology was used for gene expression analyses by quantitative reverse transcription polymerase chain reaction (qRT-PCR, performed by Quintiles/Expression Analysis, Durham, NC)89. Standard TaqManTM Assays (Applied Biosystems/ThermoFisher Scientific, Foster City, CA) were used to assess the expression of 93 genes selected based on their selectivity and sensitivity to important hepatic receptors known to be modulated by environmental chemicals; importance in human hepatocyte functionality; and hepatotoxicity. […]

| SMILES | outcome | AC50 |
| --- | --- | --- |
| CCOP(=S)(OCC)SCSCC | inactive | – |
| CCOP(=S)(Oc1ccc([N+](=O)[O-])cc1)c1ccccc1 (stereo not given) | inactive | – |
| Nc1ccc(Cl)cc1 | inactive | – |
| Cc1ccc(O)cc1C | inactive | – |
| CCC(C)(C)c1ccc(O)cc1 | inactive | – |
| Nc1cc2c3c(c1)C(c1ccccc1)=N[C@@H](NC(=O)c1cccnc1)C(=O)N3CC2 | inactive | – |
| O=P1(N(CCCl)CCCl)NCCCO1 (stereo not given) | inactive | – |
| Cc1ccc([N+](=O)[O-])cc1C | inactive | – |
| [N-]=[N+]=[N-] | – | 50 µM (active) |
| ClC1=C(Cl)C2(Cl)C3C(Cl)C(Cl)CC3C1(Cl)C2(Cl)Cl (stereo not given) | – | 50 µM (active) |
| Cc1cccc(N)c1 | inactive | – |
| CC(Cl)(Cl)C(=O)O | inactive | – |
| CN(C)C(=O)Cl | inactive | – |
| O=C(O)C(Cl)Cl | inactive | – |
| CC(Cc1ccc(OCC(=O)O)cc1)NCC(O)c1csc(C(F)(F)F)n1 (stereo not given) | inactive | – |
| CSC(C)(C)C=NO | inactive | – |
| CCCCCCCc1ccc(O)cc1 | inactive | – |
| CCCN(CCC)c1c([N+](=O)[O-])cc(C(C)C)cc1[N+](=O)[O-] | – | 0.123 µM (active) |
| c1ccc(OP(Oc2ccccc2)Oc2ccccc2)cc1 | inactive | – |
| CCN(CC)c1ccccc1 | inactive | – |

| SMILES | outcome | AC50 |
| --- | --- | --- |
| c1ccc2c(c1)Nc1ccccc1S2 | inactive | – |
| CCOC(=O)c1ccccc1C(=O)OCC | inactive | – |
| CCC1(c2ccccc2)C(=O)N=C(O)NC1=O (stereo not given) | inactive | – |
| O=C(O)C1C(C(=O)O)C2(Cl)C(Cl)=C(Cl)C1(Cl)C2(Cl)Cl (stereo not given) | inactive | – |
| c1nc[nH]n1 | – | 0.112 µM (active) |
| Cc1ccc(N)cc1N | inactive | – |
| COCCOCCO | inactive | – |
| ClC(Cl)c1ccccc1 | inactive | – |
| CC(C)(C)OOC(C)(C)C | inactive | – |
| CC(C)(C)c1ccc(O)cc1 | inactive | – |
| Nc1ccc2ccccc2c1 | inactive | – |
| CCOS(=O)(=O)OCC | inactive | – |
| OCC1CO1 (stereo not given) | inactive | – |
| CCCCN(CCCC)SN(C)C(=O)Oc1cccc2c1OC(C)(C)C2 | inactive | – |
| CCOc1ccc(C(C)(C)COCc2cccc(Oc3ccccc3)c2)cc1 | inactive | – |
| c1cc2c3c(cccc3c1)CC2 | inactive | – |
| CCCCN(CCCC)N=O | inactive | – |
| O=P(Oc1ccccc1)(Oc1ccccc1)Oc1ccccc1 | – | 50 µM (active) |
| O=[N+]([O-])c1ccccc1 | inactive | – |
| ClC(Cl)(Cl)c1ccccc1 | inactive | – |
